# From PubChem
# An excerpt weighted towards active compounds, which were near 3.8% of everything screened.
# FGF22 binding = binders of human FGF22 protein, primary screen, FGF22 synaptogenesis inhibitor project, biophysical, thermal shift, single point. recombinant FGF22 thermal shift, SYPRO orange fluorescence; percent of sucrose octasulfate shift, DMSO zero. activity (Tm shift, normalised), % at 9.99 µM. Fibroblast growth factor 22 (Homo sapiens), Q9HCT0. 1.5% of 340,000 active;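 active means mean Tm shift, scaled 0 neutral to 100 positive control, at about 1.3% or above, every replicate too, limit read from the data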
# ADAM10 inh = human ADAM10 inhibitors, primary screen, biochemical, QFRET, HTS | recombinant ADAM10, EDANS/DABCYL FRET peptide cleavage, 3 h | AID 720582, 2013 | 0.62% of 370,000 active | Disintegrin and metalloproteinase domain-containing protein 10 (Homo sapiens), O14672 | inhibition, % at 7 µM;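 active means inhibition above a per-campaign cutoff equal to the mean of compounds falling between control-based bounds plus 3 SD, cut at about 20% in these data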;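 further: 0% = DMSO wells while the 100% control is not disclosed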
# Target sequence (O14672 214-748 limits assumed): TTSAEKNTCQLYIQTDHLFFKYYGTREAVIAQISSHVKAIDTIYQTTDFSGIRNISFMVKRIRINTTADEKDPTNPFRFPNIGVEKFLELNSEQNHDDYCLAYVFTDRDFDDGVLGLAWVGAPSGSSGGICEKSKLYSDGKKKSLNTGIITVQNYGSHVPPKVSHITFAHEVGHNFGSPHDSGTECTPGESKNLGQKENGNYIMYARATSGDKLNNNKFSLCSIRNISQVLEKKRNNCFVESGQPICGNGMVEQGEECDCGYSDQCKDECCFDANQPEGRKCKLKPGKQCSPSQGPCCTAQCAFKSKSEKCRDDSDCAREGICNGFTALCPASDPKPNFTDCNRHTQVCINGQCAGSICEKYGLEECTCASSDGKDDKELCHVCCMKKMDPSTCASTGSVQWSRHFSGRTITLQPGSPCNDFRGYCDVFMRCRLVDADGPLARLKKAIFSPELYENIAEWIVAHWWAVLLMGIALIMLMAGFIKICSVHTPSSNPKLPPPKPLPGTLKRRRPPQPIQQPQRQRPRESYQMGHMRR
# ADAM17 inh = ADAM17 inhibitors, primary screen, biochemical, QFRET; inhibition, % at 6.95 µM; Disintegrin and metalloproteinase domain-containing protein 17 (Homo sapiens), P78536; AID 720648, 2013; 0.83% of 370,000 active; recombinant ADAM17, EDANS/DABCYL FRET peptide cleavage;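 active means inhibition above the mean of compounds lying between control limits plus 3 SD, set per campaign, cut at about 8.5% in these data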;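 further: 0% = DMSO-only wells as the low control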
# KLK7 zymogen act = proKLK7 zymogen activators, primary screen, biochemical, fluorescence intensity. Kallikrein-7 (Homo sapiens), P49862. purified proKLK7, EDANS-DABCYL substrate fluorescence; 100% is mature enzyme control, 0% vehicle. activation, % at 7 µM. 0.9% of 370,000 active. AID 652039, 2013;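 active means activation above the mean of all tested compounds plus 3 SD, computed per campaign excluding outliers beyond control limits, cut at about 13% in these data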
# Ecoli rRNA inh = reduced GFP signal of wild-type E. coli, primary screen, bacterial rRNA inhibitor project, GFP/RFP fluorescence, OD600, single point | E. coli WT GFP vs humanized-ribosome RFP mutants, 24 h; active compounds read low; DMSO median 0, no signal -100 | GFP signal change (wild-type ribosome), % (concentration not given with the values) | 1.6% of 350,000 active | AID 720706, 2013;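 active means significant combined selectivity score with lowered wild-type GFP, culture density cut under 30%, mutant RFP and density less affected; inactive means any of these conditions unmet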
# ADAM10 ctr = ADAM10 inhibitors, counter-screen for ADAM17 exosite inhibitor project, biochemical, FRET, human ADAM10. shares compounds with ADAM17 inh. recombinant ADAM10, EDANS/DABCYL FRET peptide cleavage, 3 h. inhibition, % at 6.95 µM. 47% of 2,900 active;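 active means mean inhibition over the triplicate runs exceeds the activity threshold set in the earlier primary screen, cut at about 20% in these data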;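 further: 0% = DMSO wells and 100% = marimastat wells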
# ADAM17 confirm = ADAM17 inhibitors, hit retest, confirmation, biochemical, QFRET peptide cleavage. shares compounds with ADAM17 inh. recombinant ADAM17, EDANS/DABCYL QFRET peptide cleavage. inhibition, % at 6.95 µM. 65% of 2,900 active. AID 743257, 2014;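 active means mean inhibition across replicates above the hit cutoff set in the primary screen, cut at about 8.5% in these data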;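 further: 0% = DMSO wells and 100% = marimastat wells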
# Numbers without * were called inactive; nt = not tested or not shown.
SMILES,FGF22 binding,ADAM10 inh,ADAM17 inh,KLK7 zymogen act,Ecoli rRNA inh,ADAM10 ctr,ADAM17 confirm
Cc1ccc(OC(=O)c2ccc(S(=O)(=O)N(C)C)cc2)c(-n2nc3ccccc3n2)c1,nt,8,9.1*,0,nt,32*,17*
C=CCNc1nc(Cl)nc(Nc2ccc(OC)cc2)n1,nt,3,-2,0,nt,nt,nt
C=C1CC2(CC(c3ccccc3)OC(c3ccccc3)C2)OC1=O (centres undefined),0,15,9.6*,0,-8,-8,-1
O=S1(=O)CCOC[C@H](Cc2ccccc2)N1Cc1cccc(C(F)(F)F)c1,0,0,11*,-1,-39,10,5
COc1ccc(F)cc1-c1cc(C(=O)NCc2cc(C(F)(F)F)cc(C(F)(F)F)c2)[nH]n1,0,6,12*,1,10,-1,3
C=CCC[C@H](Cc1ccc(F)cc1)C(=O)OC[C@@H](NC(=O)[C@@H](CC=C)CC(=O)N(CCO)Cc1ccccc1)C(C)(C)C,0,19,12*,1,8,38*,19*
COc1cc(CNc2ncn[nH]2)ccc1OCC(=O)NC(C)(C)C,0,0,-4,0,11,nt,nt
CNS(=O)(=O)c1ccc(C(=O)NCC(=O)NCCC(c2ccccc2)c2ccccc2)cc1,0,3,9.7*,0,nt,6,2
Nc1ncnc2c1ncn2[C@@H]1O[C@H](CNCc2ccc(-c3cc(C(F)(F)F)ccc3Cl)o2)[C@@H](O)[C@H]1O,0,6,10*,0,-21,-5,2
CCOc1cc(C(=O)OCC(=O)Nc2ccc(SC(F)F)cc2)cc(OCC)c1OCC,nt,19,10*,0,nt,38*,18*
Cc1nc(SCc2nc3ccc(Cl)cc3[nH]2)c2oc3ccccc3c2n1,0,5,9.8*,-4,-5,-11,2
O=C(NCC1CCCO1)c1cc(-c2ccncc2)nc2ccccc12 (centres undefined),0,-8,-8,-1,12,nt,nt
Cc1cccc(Nc2nc(N)c([N+](=O)[O-])c(N3CC(C)CC(C)C3)n2)c1 (centres undefined),0,20*,9.4*,0,1,31*,17*
CC(C)C#Cc1cnc2c(c1)C(=O)N([C@H](C)CO)C[C@@H](C)[C@H](CN(C)C(=O)Cc1ccccn1)O2,0,nt,nt,nt,-1,nt,nt
C[C@@H]1CN([C@@H](C)CO)C(=O)c2cc(NC(=O)Nc3ccc(F)cc3)ccc2O[C@H]1CN(C)S(=O)(=O)c1ccccc1,0,nt,nt,nt,-5,nt,nt
COC(=O)C1=CN(c2ccc(OC)cc2)C(N)=C(C#N)C1c1ccc(OC)cc1 (centres undefined),0,-9,-4,1,-27,nt,nt
Cc1ccc(C(=O)NNC(=O)c2ccc(NS(=O)(=O)c3cccs3)cc2)s1,0,-11,-3,0,2,nt,nt
CC1CCN(S(=O)(=O)c2ccc3c(c2)N(CC(=O)NCCCN2C(C)CCCC2C)C(=O)CO3)CC1 (centres undefined),0,2,14*,0,-4,0,8
C[C@H]1CN([C@@H](C)CO)C(=O)c2cccc(NS(=O)(=O)c3ccc(Cl)cc3)c2O[C@H]1CN(C)Cc1ccc(-c2ccccc2)cc1,-1,nt,nt,nt,nt,nt,nt
COc1ccc(NS(=O)(=O)c2cc(NC(=O)CCSc3ccccc3)ccc2OC)cc1,nt,14,10*,0,nt,42*,22*
O=c1[nH]ccc2c(O)cccc12,-1,-115,-36,-11,nt,nt,nt
C[C@H](CO)N1C[C@H](C)[C@@H](CN(C)C(=O)C2CCCCC2)OCCCC[C@H](C)Oc2ccc(NC(=O)Nc3ccccc3)cc2C1=O,-1,nt,nt,nt,2,nt,nt
Cc1cccc(C(C#N)c2nc3ccccc3nc2C(F)(F)F)c1 (centres undefined),nt,18,8.7*,0,nt,10,4
COc1ccc(CCC(=O)Nc2cc(Cl)ccc2OC)cc1,nt,-1,-2,0,nt,nt,nt
CC(C)(C(=O)N1CCC1(C)C(=O)Nc1ccccc1Br)c1ccccc1 (centres undefined),0,11,11*,0,-6,-2,0
SMILES,FGF22 binding,ADAM10 inh,ADAM17 inh,KLK7 zymogen act,Ecoli rRNA inh,ADAM10 ctr,ADAM17 confirm
Cc1nn(C)c2nc(-c3cccs3)cc(C(F)(F)F)c12,0,-21,-8,-3,7,nt,nt
Cc1cc(C)c2nc(N3C(=O)C(O)=C(C(=O)c4ccco4)C3c3ccc(O)cc3)sc2c1 (centres undefined),1,3,0,-1,-8,nt,nt
COC(=O)c1c(C)n(-c2ccc(OC)cc2)c2ccc(O)cc12,nt,19,12*,-1,nt,14,11*
Cc1cc(Cl)ccc1OCC(=O)N1CCCN(C(=O)COc2ccc(Cl)cc2C)CC1,nt,14,9.5*,0,nt,26*,14*
CC(=O)c1ccccc1OCCCN1CCCCC1,nt,5,0,0,nt,nt,nt
CC(=O)Oc1ccc(N2C(=O)C3C4C=CC(O4)C3C2=O)cc1 (centres undefined),nt,-2,9.8*,0,nt,19,17*
COc1ccc2c3c([nH]c2c1)[C@H](CO)N(CC1CC1)CC31CCN(S(=O)(=O)c2cccc(F)c2)CC1,0,nt,nt,nt,-9,nt,nt
O=C(N/N=C/c1ccco1)c1ccc2nc[nH]c2c1,0,1,1,0,39,nt,nt
CC1=CC2=NC(=O)/C(=C\c3cccn3CCOc3cccc(C)c3)C(=N)N2O1,0,9,8.7*,0,-13,6,7
C[C@H]1CN(C)C(=O)c2cccc(NS(C)(=O)=O)c2O[C@H]1CN(C)S(C)(=O)=O,nt,nt,nt,nt,0,nt,nt
O=S(=O)(c1ccccc1)N1CC[C@@H]2[C@H]1c1cc(Br)ccc1N[C@@H]2CO,0,nt,nt,nt,-19,nt,nt
